Sampled rows, rich in hits. Any-hit rate of the full collection: about 3%.
hERG WT inh: KCNH2 (human, wildtype) channel inhibition; Q12809; U2OS, BacMam KCNH2, thallium flux FluxOr; active compounds read low; activity change, % at 1.84 µM; 340,000 tested, 0.37% active; AID 720551;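 active means maximum activity change below -70%; inconclusive means maximum activity change between -70% and -50%; inactive means maximum activity change above -50%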; further: on the % scale 0 is the no-effect control and ±100 the full control effect
Target sequence (Q12809 whole entry, looked up): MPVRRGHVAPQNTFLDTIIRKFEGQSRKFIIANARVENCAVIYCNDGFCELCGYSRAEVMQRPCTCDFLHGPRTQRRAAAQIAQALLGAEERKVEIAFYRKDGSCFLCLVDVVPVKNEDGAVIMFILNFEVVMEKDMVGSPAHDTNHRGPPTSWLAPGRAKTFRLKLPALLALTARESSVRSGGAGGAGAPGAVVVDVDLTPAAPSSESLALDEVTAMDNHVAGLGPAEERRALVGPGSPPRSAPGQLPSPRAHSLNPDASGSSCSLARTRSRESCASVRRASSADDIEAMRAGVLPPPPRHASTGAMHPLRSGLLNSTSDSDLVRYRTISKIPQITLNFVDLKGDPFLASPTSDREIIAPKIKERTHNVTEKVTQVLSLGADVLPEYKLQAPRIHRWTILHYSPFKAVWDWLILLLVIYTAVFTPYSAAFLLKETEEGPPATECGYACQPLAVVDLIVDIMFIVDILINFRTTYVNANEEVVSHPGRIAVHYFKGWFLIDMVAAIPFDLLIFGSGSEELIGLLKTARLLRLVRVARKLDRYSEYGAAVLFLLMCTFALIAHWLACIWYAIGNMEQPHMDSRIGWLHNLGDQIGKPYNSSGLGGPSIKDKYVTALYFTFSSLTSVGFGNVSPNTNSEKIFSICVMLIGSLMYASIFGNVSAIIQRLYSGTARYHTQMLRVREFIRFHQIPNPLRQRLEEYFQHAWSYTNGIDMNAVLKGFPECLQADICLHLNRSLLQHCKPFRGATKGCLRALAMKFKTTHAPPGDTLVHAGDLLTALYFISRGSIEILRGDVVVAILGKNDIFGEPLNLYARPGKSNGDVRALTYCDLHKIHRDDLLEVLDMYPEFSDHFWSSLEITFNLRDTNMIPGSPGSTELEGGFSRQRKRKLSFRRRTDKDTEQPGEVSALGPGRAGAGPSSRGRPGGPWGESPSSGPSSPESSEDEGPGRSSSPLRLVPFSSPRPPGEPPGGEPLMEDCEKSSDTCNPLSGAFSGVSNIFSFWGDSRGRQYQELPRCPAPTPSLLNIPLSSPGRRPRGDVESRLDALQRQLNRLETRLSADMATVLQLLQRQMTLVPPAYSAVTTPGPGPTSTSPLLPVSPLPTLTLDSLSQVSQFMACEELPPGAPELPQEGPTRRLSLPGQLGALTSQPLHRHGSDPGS
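U2OS cells transduced with wild-type KCNH2 virus are loaded with FluxOr dye for 45 min, and thallium flux is measured in kinetic reads before and after stimulation buffer. Rate constants are normalized to DMSO controls.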
Chronic BCR inh: chronic active BCR signaling inhibition | Potency, µM (doses to about 46.1 µM), inactives show at the highest dose activity change, negative = inhibition, most hits filed as inhibitors | ABC-DLBCL IkBa-CBG/CBR reporter, luminescence ratio, 4 h | 340,000 tested, 0.05% active; active means well fitted inhibition curve with a large enough effect in the signal ratio, with a control signal flat, not every such curve was filed as active; inconclusive means small, poorly fitted or top-dose-only effect, or effect the other way, or a change in a side signal; the % refers to the signal ratio;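 further: potency means the concentration at half of the fitted maximal effect; plate controls were basal doxycycline-induced cells for no effect and cells given 10 µM MG132 for full effect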
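TMD8 human ABC-DLBCL cells with doxycycline-inducible IκBα–green luciferase fusion and unfused red luciferase, in 0.5% FBS medium; compounds up to 46 uM, 4 h at 37C. Green/red luminescence ratio, filter-overlap corrected, fitted to concentration-response curves.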
ClpP mod: qHTS Assay for Activators of ClpP; ATP-dependent Clp protease proteolytic subunit (Bacillus subtilis (strain 168)), P80244; purified B. subtilis ClpP, FRET peptide cleavage, 20 min; Potency, µM (highest dose often 57.5 µM), inactives show at the top dose activity change, negative = active; 340,000 tested, 1.9% active; AID 651965, 2013; active means well fitted falling curve with a large enough effect; inconclusive means small, poorly fitted or top-dose-only effect; inactive means no such curve, though single readings can be large or run the other way; further: potency means the concentration at half of the fitted maximal effect; the source files actives as falling curves though it sought activators and does not explain the sign; nearly all actives have a fitted effect of over 65% in size
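Purified B. subtilis ClpP, 10 microg/mL final in Tris/HCl pH8 with KCl, BSA, glycerol and Tween-20, cleaved an Abz/nitrotyrosine-quenched decapeptide. Fluorescence (ex 320, em 430) was read at 0 and 20 min at room temperature. Delta was normalized to 5.8 microM ADEP and DMSO/no-enzyme controls.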
LDHA inh: blocks human lactate dehydrogenase A; purified LDHA, NADH/diaphorase-resazurin fluorescence; active compounds read low; 480,000 tested, 0.15% active; P00338; activity change, % (values are at about 110 or 230 µM); in the data active means activity change below about -30%; inconclusive means mostly about -25% to -30%;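 further: plate controls were DMSO wells for no effect and wells without enzyme for full effect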
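LDH5 2 nM; NADH 0.06 mM, pyruvate 0.2 mM; 200 mM Tris pH 7.4, EDTA, Tween-20; 5 min RT. Detection: diaphorase 0.133 mg/mL + resazurin 37 µM, fluorescence ex540/em590 at 0 and 20 min; normalized to enzyme-free and DMSO wells.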
KCNH2 3.1 inh: KCNH2 3.1 (human) potassium channel inhibition; AID 720553; 340,000 tested, 0.95% active; U2OS KCNH2 3.1, thallium flux FluxOr; active compounds read low; activity change, % (tested at about 1.8 µM);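 active means maximum activity change below -70%; inconclusive means maximum activity change from -70% to -50%; inactive means maximum activity change above -50%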;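 further: thallium influx rate constant from kinetic fluorescence after stimulation buffer; on the % scale 0 is the no-effect control and ±100 the full control effect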
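Measured as rate of thallium-driven FluxOr signal in transduced U2OS cells carrying the 3.1 channel, read kinetically for 2 min upon stimulation; values are rate constants scaled to DMSO control wells.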
ALOX12 inh: blocks human arachidonate 12S-lipoxygenase | P18054 | purified 12hLO, xylenol orange hydroperoxide absorbance | Potency, µM (titrated, usually from 108 µM), for the others: top-dose activity change, negative = inhibition, actives largely listed as inhibitors | 580,000 tested, 1.1% active | AID 1671190; active means well fitted inhibition curve with a large enough effect; inconclusive means small, poorly fitted or top-dose-only effect, or another doubt; inactive means no such curve, though single readings can be large or run the other way; further: potency means the concentration at half of the fitted maximal effect; on the % scale 0 is the no-effect control and ±100 the full control effect
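Purified human 12hLO (150 nM final) in 25 mM Hepes, 0.01% Triton X-100, pH 7.0 was preincubated 15 min at room temperature with compound. Then 40 uM arachidonic acid was added, 30 min. Hydroperoxide was read by Fe-XO absorbance ratio 573/405 nm.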
An asterisk follows results filed as active; u = inconclusive; x = no result given; [ ] = dose if it differs, or a comment.

SMILES	hERG WT inh	Chronic BCR inh	ClpP mod	LDHA inh	KCNH2 3.1 inh	ALOX12 inh
Oc1ccccc1-c1nc(NCc2cccnc2)c2ccccc2n1	-15.3	u	3.7%	-6.4	10.8	-13.4%
CC(C)OC(=O)c1c(NC(=O)C2c3ccccc3Oc3ccccc32)sc2c1CCCC2	x	x	u	-12.2	x	-17.7%
Cc1ccccc1OCCn1cc(/C=C(\C#N)C(=O)NCc2ccco2)c2ccccc21	-14.6	-2.5%	-2.1%	-12.4	-77.2*	6.2%
Cc1cc(SCC(=O)c2ccc(Cl)cc2)nc(=O)[nH]1	-3.5	5.3%	0.0%	0.0	-7.6	20µM*
O=C(/C=C/c1ccc2c(c1)OCO2)Nc1nncs1	-6.6	-9.6%	-23.5%	-5.5	-16.0	u
CC1(C)Cc2ccccc2C(NNC(=O)c2ccncc2)=N1	7.2	-7.1%	2.9%	-3.1	-11.6	6.1%
Cc1ccc(NC(=O)CSc2ncnc3ccccc23)cc1C	x	x	x	1.4	x	-14.4%
COc1cc(/C=C/C(=O)O)cc(S(=O)(=O)NCCCO)c1OC	18.8	7.8%	28.2µM*	-6.2	-4.9	17.1%
CCc1c(C)nc(C)nc1N1CCN(C)C2(CCC(=O)N(CC)CC2)C1 (stereo not drawn)	x	x	x	x	x	7.4%
CCc1nc2ccccc2c(=O)n1NC(=O)c1c(O)c2ccccc2n(CC)c1=O	-4.7	0.7%	-1.1%	-39.7*	-0.1	-0.3%
COc1ccc(C(CCNCc2ccc(N(C)C)cc2)c2ccccc2OC)cc1 (stereo not drawn)	-99.0*	-8.7%	-2.4%	-0.1	-5.3	u
CCN1CCN(CCOc2ccc3c(=O)c(-c4ccc(Cl)cc4)coc3c2)CC1	x	x	x	1.5	x	17.8µM*
COc1ccc(CCNC(=O)CCSc2nc(Cl)nc3nc[nH]c23)cc1	x	x	x	-0.7	x	-20.7%
COc1ccc(-c2ccc(C(=S)N3CCN(C(C)=O)CC3)o2)cc1	9.4	3.3%	4.2%	1.5	8.4	14.1µM*
COc1ccccc1-c1coc2c(CN(C)C)c(O)ccc2c1=O	10.1	7.1%	4.6%	-0.5	-20.6	1.8%
CCN1C(=O)c2cccc3c(S(=O)(=O)N(C(=O)c4cccnc4)c4ccc(OC)cc4)ccc1c23	5.5	u	35.5µM*	1.9	0.5	-23.7%
COc1ccc2c(c1)c1c(c(=O)n(Cc3ccccc3)c(=O)n1CC(=O)Nc1ccccc1OC)n2C	x	x	20µM*	-2.4	x	-1.7%
Cc1ccc2nc(C)cc(C(=O)NCCCOC(C)C)c2c1	x	x	x	-14.7	x	6.0%
CCOc1ccccc1N=Cc1c(O)c2ccccc2oc1=O	1.1	u	-0.4%	-12.7	-2.1	u
CCC(=O)Nc1cc(C(=O)O)ccc1Sc1ccccc1	0.2	12.4%	-5.9%	-4.3	-116.2*	u
Cc1ccc(N2CCN(C(=O)c3cn(CC4CCCCC4)nn3)C(C)C2)cc1 (stereo not drawn)	-6.0	x	-0.5%	0.8	-71.1*	-5.1%
CCn1ccc(C(=O)N2CCC3(CC2)c2[nH]c4ccc(OC)cc4c2CCN3C)n1	x	x	x	x	x	28.8%
CCCN1CCN(C(=O)Cn2c(-c3cccs3)cc3cc(F)ccc32)CC1	x	x	4.2%	-0.7	x	-19.1%
O=C(COc1cc2oc(=O)cc(-c3ccccc3)c2cc1Cl)NCc1cccs1	x	x	x	6.1	x	-8.2%
COc1ccccc1/C=C/C=C1N=C(/C=C/c2ccc(Cl)cc2)OC/1=O	-4.9	-4.3%	-1.5%	-2.0	-1.3	u
SMILES	hERG WT inh	Chronic BCR inh	ClpP mod	LDHA inh	KCNH2 3.1 inh	ALOX12 inh
N#Cc1ccc(OCC(O)Cn2cnc3ccc(Br)cc3c2=O)cc1 (stereo not drawn)	x	x	x	-4.1	x	u
C[C@@H]1CN([C@H](C)CO)C(=O)c2cc(/C=C/c3ccccc3)cnc2O[C@H]1CN(C)C(=O)NC1CCCCC1	-0.4	x	4.0%	-3.5	-3.9	-0.4%
COc1ccc(C(=O)NC2CC2)cc1OC1CCN(Cc2ccc(Cl)cc2)CC1	-128.2*	-9.8%	-3.3%	-2.4	x	x
CCOc1ccc(N=C2NN=C(c3cc(C)n(CC4CCCO4)c3C)CS2)cc1 (stereo not drawn)	-9.8	0.7%	-0.5%	-6.7	-5.3	39.8µM*
COc1ccc(C(=O)CCN2CCN(c3ccccc3OC)CC2)cc1	-3.5	u	x	-0.9	2.6	u
O=C(O)c1ccc(N2C(=O)c3cccc4c(C(=O)O)ccc(c34)C2=O)cc1	9.3	8.0%	x	15.5	-21.5	-29.1%
Cc1ccc(C(CCN(Cc2ccccc2)C(=O)c2ccco2)c2ccco2)cc1 (stereo not drawn)	-2.9	-5.2%	x	-1.0	-6.2	u
Cc1ccc(C2C3CN(C(C)C)CC=C3C(C#N)=C(N)C2(C#N)C#N)cc1 (stereo not drawn)	-3.5	1.4%	20µM*	9.5	-12.4	0.0%
CCOC(=O)c1[nH]c(C)c(/C(Br)=C/Br)c1C	x	x	x	9.5	x	6.31µM*
OC(COCc1ccco1)CN1CCN(C(c2ccccc2)c2ccccc2)CC1 (stereo not drawn)	-76.2*	-2.6%	-2.4%	-12.4	-104.4*	u
COc1ccc(CCC(=O)NC2CC(=O)N(c3cccc(F)c3)C2)cc1 (stereo not drawn)	x	5.3%	1.0%	-1.0	x	-1.9%
COc1ccccc1N1C(=O)C2CCC(c3ccccc3)CC2C1=O (stereo not drawn)	-3.5	-0.1%	-2.4%	3.4	0.0	u
COc1cccc(NC(=O)CSc2nc3ccccc3c(=O)n2-c2ncn[nH]2)c1	x	x	x	1.0	x	11.6%
CCCCCCSc1ccc(-c2nc3ccc(Cl)cn3c2NCCCC)cc1OC	-1.8	-0.1%	-16.0%	0.2	3.7	u
CCOC(=O)N1CCN(C(=O)c2cnc(Nc3ccccc3OC)c3ccccc23)CC1	1.7	-0.4%	1.5%	6.1	-193.2*	0.0%
O=C(COc1cccc(Br)c1)N/N=C1\CCSC1	3.2	-0.8%	22.4µM*	-3.8	-11.4	12.2%
COc1ccccc1CCNC(=O)Cn1nc(C(N)=O)c2ccccc2c1=O	x	x	x	2.3	x	-6.8%
Cc1ccc(N=C2NN=C(c3cc(C)n(CC4CCCO4)c3C)CS2)cc1 (stereo not drawn)	x	x	x	-5.3	x	u
O=C(NCCCN1CCCC1=O)c1cc(S(=O)(=O)N2CCN(c3ccccc3)CC2)ccc1Cl	2.9	x	28.2µM*	-6.5	0.0	u
Cc1nc(-c2coc3c(CN(C)C)c(O)ccc3c2=O)cs1	-9.8	1.2%	31.6µM*	2.6	8.2	1.0%
COc1ccc(S(=O)(=O)CC(=O)c2cc3cc(Br)ccc3oc2=O)cc1	-4.3	u	0.2%	10.1	12.0	7.94µM*
CCOc1ccc(-c2nnc(-c3ccco3)o2)cc1OCC	-11.9	u	22.4µM*	-5.3	14.0	0.0%
Clc1ccc2[nH]c(-c3ccccc3)cc2c1	3.8	u	28.2µM*	-5.2	-2.9	u
CCCn1c(=O)c(C(=O)NCc2ccccc2)c(O)c2ccccc21	-8.9	1.2%	x	-1.7	6.7	2.1%
CCN(CC)C(=O)Cn1cc(C(=O)C(=O)NCc2cccs2)c2ccccc21	-14.1	u	0.7%	-4.0	-6.7	10.7%
N#Cc1ccc(OCC(O)CN2CCN(C(c3ccccc3)c3ccccc3)CC2)cc1 (stereo not drawn)	-84.1*	-2.7%	x	-1.7	-99.8*	-14.8%
CC(C)N(C)C(=O)c1ccc(OC2CCN(CCc3ccccc3)CC2)cc1	14.0	-19.3%	0.0%	-1.1	-86.8*	9.9%

Source: PubChem BioAssay (National Center for Advancing Translational Sciences (NCATS))
